Sampled rows, rich in hits. Any-hit rate of the full collection: about 11%.
HPGD inh = blocks human HPGD enzyme activity | 150,000 tested, 4.3% active | purified HPGD, NADH fluorescence kinetic, PGE2 substrate | Potency, µM, without a hit: at the top dose activity change, negative = inhibition, hits mostly inhibitors; note: potency is the fitted concentration of half-maximal effect
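NADH formation kinetics: reaction with 30 uM PGE2 and 1 mM NAD+ (final), 20 nM enzyme, Tris-HCl pH 8 with Tween 20, after 15 min compound preincubation at room temperature. Fluorescence change, last versus first of five reads.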
PNC inhibitor = blocks assembly of the perinucleolar compartment; PC3M PTB-GFP, PNC prevalence imaging, 16 h; stronger effect = lower value; activity change (PNC), negative = inhibition, % at 10 µM; 140,000 tested, 3.1% active;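 active = readout at or below -70, meaning at least 70% loss of cells showing the perinucleolar compartment, a nuclear body marking cancer cells; inconclusive = readout between -30 and a set limit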;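 note: plate controls were DMSO wells for no effect and camptothecin positive control wells for full effect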
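Compounds are pinned in duplicate onto adhered PC3M cells stably expressing GFP-tagged PTB and incubated 16 h at 37 C. Cells are then fixed, nuclei stained with Hoechst, and PNC-positive cells counted.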
IMPase Li cell = cell-permeable IMPase inhibitors with lithium potentiation; CHO-M1 cells, IP1 TR-FRET (IP-One), carbachol + lithium; Potency, µM (series often up to 59.4 µM), for inactives: at the highest dose activity, negative = IMPase inhibition, usual class: inhibitors; 210,000 tested, 0.35% active; AID 1457; active = well fitted inhibition curve with a large enough effect; inconclusive = small, poorly fitted or top-dose-only effect; inactive = no such curve, though single readings can be large or run the other way;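 note: IP1 builds up when IMPase is blocked and the TR-FRET signal falls; potency is the fitted concentration of half-maximal effect; plate controls were basal vehicle for no effect and high inhibitor control for full effect; nearly all actives have a fitted effect of over 50% in size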
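CHO cells stably expressing M1 receptor (2000/well, cultured 16–30 h) treated 30 min at 37C with compound plus low lithium. Cytosolic IP1 by TR-FRET (665/620 ratio and 620 channel) after 10 min lysis; AC50 by Hill fit.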
ALDH1A1 block = ALDH1A1 (human) enzyme inhibition. P00352. Purified ALDH1A1, NADH fluorescence, propionaldehyde substrate. Potency, µM (top dose mostly 75.3 µM), for the others: at the top dose activity, negative = inhibition, usual class: inhibitors. 220,000 tested, 7.3% active. AID 1030;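 note: potency is the fitted concentration of half-maximal effect; plate controls were no enzyme wells and a reference inhibitor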
Target sequence (P00352 whole entry, looked up): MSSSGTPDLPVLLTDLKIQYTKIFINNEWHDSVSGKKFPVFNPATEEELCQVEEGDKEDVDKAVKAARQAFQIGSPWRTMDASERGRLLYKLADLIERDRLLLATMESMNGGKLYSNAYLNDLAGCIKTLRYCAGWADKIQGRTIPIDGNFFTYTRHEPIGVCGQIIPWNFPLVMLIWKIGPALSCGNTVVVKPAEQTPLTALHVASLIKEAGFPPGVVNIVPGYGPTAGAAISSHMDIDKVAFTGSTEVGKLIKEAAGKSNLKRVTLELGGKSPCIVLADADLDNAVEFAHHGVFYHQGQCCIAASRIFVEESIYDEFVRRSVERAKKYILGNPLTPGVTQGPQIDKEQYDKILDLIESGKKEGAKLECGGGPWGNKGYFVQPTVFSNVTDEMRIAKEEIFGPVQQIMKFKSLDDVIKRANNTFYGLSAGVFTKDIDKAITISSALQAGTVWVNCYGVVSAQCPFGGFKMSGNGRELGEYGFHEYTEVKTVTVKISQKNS
IMPase cell inh = IMPase inhibition in cells | CHO-M1 cells, IP1 accumulation, HTRF TR-FRET ratio | inhibition (IP1 accumulation), % at 46.1 µM | 120,000 tested, under 10 active | AID 901; active = well fitted curve in the direction sought with a large enough effect in the signal ratio, not every such curve was filed as active; inconclusive = small, poorly fitted or top-dose-only effect, or a change in a side signal; inactive = no such curve, though single readings can be large or run the other way; the % refers to the signal ratio;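 note: cells stimulated with carbachol in lithium chloride buffer; plate controls were DMSO basal wells for no effect and reference inhibitor wells for full effect; higher means more IMPase inhibition seen as more IP1 and lower FRET ratio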
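Measured: the HTRF emission ratio (665/620 nm) plus the 620 nm donor channel, each fitted to the Hill equation to give AC50. Cells were CHO-M1 given compounds up to 46 uM and a 30 min carbachol stimulation at 37C.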
An asterisk follows results filed as active; [ ] = remark or other dose. Unless noted, calls come from the whole dose curve; as a rule, active = well fitted inhibition curve with a large enough effect (not every such curve was filed as active); inconclusive = small, poorly fitted or top-dose-only effect, or another doubt; inactive = no such curve, though single readings can be large or run the other way. Unless noted, % is set by controls: 0 for no effect and ±100 for the full control effect.

Screening CCN(Cc1ccccc1)Cc1c(O)ccc2c(=O)c(-c3ccc(Cl)cc3)coc12 returned IMPase cell inh -7.
COC(=O)CN1C(=O)C2(C(C#N)=C(N)Oc3ccccc32)C2=C1CC(C)(C)CC2=O (configuration not stated) was read as HPGD inh -1%, PNC inhibitor 44, IMPase Li cell 21%[38.3 µM], ALDH1A1 block 6.3µM* and IMPase cell inh -1.
Cc1ccc2[nH]c(=O)c(CN(CCCN3CCOCC3)Cc3nnnn3C3CCCC3)cc2c1 was read as HPGD inh -3%, PNC inhibitor -100*, IMPase Li cell -4%[38.3 µM], ALDH1A1 block inconclusive and IMPase cell inh -3.
`CCOc1ccc(CN(C(=O)c2ccco2)C2CCS(=O)(=O)C2)cc1` (configuration not stated) gave HPGD inh 0%, PNC inhibitor 35, IMPase Li cell inconclusive, ALDH1A1 block 0% and IMPase cell inh -1.
Cc1ccc(NC(=S)NNC(=O)c2ccc(N3CCOCC3)c([N+](=O)[O-])c2)cc1C was read as HPGD inh -13%, PNC inhibitor -9, IMPase Li cell 0% and ALDH1A1 block 4µM*.
Screening CN1C(=O)C2(C(C#N)=C(N)Oc3c2oc(CO)cc3=O)c2ccccc21 (configuration not stated) returned HPGD inh -1%, PNC inhibitor -18, IMPase Li cell 21%[38.3 µM], ALDH1A1 block 4% and IMPase cell inh 12.
For COc1ccccc1C(=O)NC(=S)NNC(=O)c1sc2ccccc2c1Cl the results were HPGD inh 32µM*, PNC inhibitor inconclusive, IMPase Li cell -1%, ALDH1A1 block -5% and IMPase cell inh -19.
`C=CCN1C(=O)C(CC(=O)Nc2ccc(OC)cc2)SC1=Nc1ccc(S(N)(=O)=O)cc1` (configuration not stated) gave IMPase Li cell 5% and ALDH1A1 block 7.9µM*.
For CC(Oc1ccc(F)cc1)C(=O)NN (configuration not stated) the results were HPGD inh -10%, PNC inhibitor 22, IMPase Li cell -6% and ALDH1A1 block 5µM*.
For O=C(NC(=S)Nc1c(F)cc(F)cc1Br)c1ccc2c(c1)OCCO2 the results were IMPase Li cell 17% and ALDH1A1 block inconclusive.
For CCNc1nc(NC(C)C)nc(N(C#N)CC(=O)OC)n1 the results were IMPase Li cell -7% and ALDH1A1 block inconclusive.
Screening COc1ccc(N(CC(=O)Nc2ccccc2C(=O)NCc2ccco2)S(C)(=O)=O)cc1 returned HPGD inh -11%, PNC inhibitor 7, IMPase Li cell 19%[38.3 µM], ALDH1A1 block 11µM* and IMPase cell inh 0.
`COc1ccc(OCCSc2nc(N)cc(N)n2)cc1` gave HPGD inh 25µM*, PNC inhibitor 8, IMPase Li cell 50%[38.3 µM], ALDH1A1 block inconclusive and IMPase cell inh 8.
For COc1ccc(C)cc1-n1nnnc1SCC1CCCO1 (configuration not stated) the results were HPGD inh -13%, PNC inhibitor 49, IMPase Li cell 18%[38.3 µM], ALDH1A1 block 13µM* and IMPase cell inh 3.
COc1ccc(N2CCN(C(=O)c3cn(C4CCCCC4)c(=O)c4c3c3ccccc3n4C)CC2)cc1 was read as IMPase cell inh -1.
For CC(C)(C)c1ccc(C(=O)NC(=S)Nc2ccc(N3CCOCC3)cc2)cc1 the results were HPGD inh -5%, PNC inhibitor -123*, IMPase Li cell 24% and ALDH1A1 block 10µM*.
Screening O=C(c1cnccn1)N1CCC[C@@]2(CCN(Cc3cc(C(F)(F)F)cc(C(F)(F)F)c3)C2)C1 returned HPGD inh -8%, IMPase Li cell 6% and ALDH1A1 block 5%.
`Cc1cc(N=Cc2c(O)ccc3cc(Br)ccc23)no1` gave HPGD inh 10µM*, PNC inhibitor 31, IMPase Li cell inconclusive and ALDH1A1 block 1.8µM*.
`O=C(/C=C/c1ccc(O)cc1)c1ccc(O)cc1O` gave HPGD inh -16%, PNC inhibitor 11, IMPase Li cell 28% and ALDH1A1 block 5%.
COC(=O)[C@H](C)NC(=O)NCc1ccco1 was read as HPGD inh -2%, PNC inhibitor -6, IMPase Li cell -8%[38.3 µM], ALDH1A1 block inconclusive and IMPase cell inh 3.
CSc1nsc(/C=C/Nc2ccc(C(=O)O)cc2)c1C#N was read as IMPase Li cell -11% and ALDH1A1 block 10µM*.
For Cc1ccccc1-c1ccc(Nc2ccc(N3CCOCC3)cc2)nn1 the results were HPGD inh -22%, PNC inhibitor 43, IMPase Li cell 14%[38.3 µM], ALDH1A1 block 8.9µM* and IMPase cell inh 11.
Screening N#C/C(=C\c1cccs1)C(=O)c1ccccc1Cl returned ALDH1A1 block 22µM*.
For Cc1cc2cc(CNC(=O)c3ccc4c(c3)OCO4)ccc2[nH]1 the results were HPGD inh 20µM*, PNC inhibitor inconclusive, IMPase Li cell -8%[38.3 µM], ALDH1A1 block 35µM* and IMPase cell inh 9.
COC(=O)C/C=C\[C@H](C)[C@H](CO)NS(=O)(=O)c1ccc(C)cc1 was read as ALDH1A1 block 0%[13.5 µM].
`Cc1ccc(S(=O)(=O)N/N=C/c2cccc([N+](=O)[O-])c2)cc1` gave HPGD inh -3%, PNC inhibitor inconclusive, IMPase Li cell -3%, ALDH1A1 block inconclusive and IMPase cell inh 8.
`COc1cccc(NC(=S)/C(=C(\[O-])c2cc(C)n(-c3ccccc3F)c2C)[n+]2ccc(N(C)C)cc2)c1` gave IMPase Li cell 11% and ALDH1A1 block inconclusive.
For CC(/C=C1\N=C(SCc2ccccc2)SC1=O)=C\c1ccccc1 the results were HPGD inh -19%, PNC inhibitor inconclusive, IMPase Li cell -3% and ALDH1A1 block 22µM*.
Screening CCCn1c(CN2CCN(c3cccc(Cl)c3)CC2)nc2c1c(=O)n(C)c(=O)n2C returned HPGD inh -2%, PNC inhibitor 15, IMPase Li cell 15%[38.3 µM], ALDH1A1 block inconclusive and IMPase cell inh 4.
Screening O=C(CN1C(=O)NC2(CCCC2)C1=O)N1CCc2ccccc2C1 returned IMPase Li cell -15% and ALDH1A1 block 3%.
Screening CC(C)c1ccc(/C=C(\C#N)c2nc(-c3ccc(O)cc3)cs2)cc1 returned IMPase cell inh 9.

Source: PubChem BioAssay
